These results are taken from the supplement of paper PMC11001985.

Chain of UniProt Q6YHK3 (Q6YHK3 whole entry): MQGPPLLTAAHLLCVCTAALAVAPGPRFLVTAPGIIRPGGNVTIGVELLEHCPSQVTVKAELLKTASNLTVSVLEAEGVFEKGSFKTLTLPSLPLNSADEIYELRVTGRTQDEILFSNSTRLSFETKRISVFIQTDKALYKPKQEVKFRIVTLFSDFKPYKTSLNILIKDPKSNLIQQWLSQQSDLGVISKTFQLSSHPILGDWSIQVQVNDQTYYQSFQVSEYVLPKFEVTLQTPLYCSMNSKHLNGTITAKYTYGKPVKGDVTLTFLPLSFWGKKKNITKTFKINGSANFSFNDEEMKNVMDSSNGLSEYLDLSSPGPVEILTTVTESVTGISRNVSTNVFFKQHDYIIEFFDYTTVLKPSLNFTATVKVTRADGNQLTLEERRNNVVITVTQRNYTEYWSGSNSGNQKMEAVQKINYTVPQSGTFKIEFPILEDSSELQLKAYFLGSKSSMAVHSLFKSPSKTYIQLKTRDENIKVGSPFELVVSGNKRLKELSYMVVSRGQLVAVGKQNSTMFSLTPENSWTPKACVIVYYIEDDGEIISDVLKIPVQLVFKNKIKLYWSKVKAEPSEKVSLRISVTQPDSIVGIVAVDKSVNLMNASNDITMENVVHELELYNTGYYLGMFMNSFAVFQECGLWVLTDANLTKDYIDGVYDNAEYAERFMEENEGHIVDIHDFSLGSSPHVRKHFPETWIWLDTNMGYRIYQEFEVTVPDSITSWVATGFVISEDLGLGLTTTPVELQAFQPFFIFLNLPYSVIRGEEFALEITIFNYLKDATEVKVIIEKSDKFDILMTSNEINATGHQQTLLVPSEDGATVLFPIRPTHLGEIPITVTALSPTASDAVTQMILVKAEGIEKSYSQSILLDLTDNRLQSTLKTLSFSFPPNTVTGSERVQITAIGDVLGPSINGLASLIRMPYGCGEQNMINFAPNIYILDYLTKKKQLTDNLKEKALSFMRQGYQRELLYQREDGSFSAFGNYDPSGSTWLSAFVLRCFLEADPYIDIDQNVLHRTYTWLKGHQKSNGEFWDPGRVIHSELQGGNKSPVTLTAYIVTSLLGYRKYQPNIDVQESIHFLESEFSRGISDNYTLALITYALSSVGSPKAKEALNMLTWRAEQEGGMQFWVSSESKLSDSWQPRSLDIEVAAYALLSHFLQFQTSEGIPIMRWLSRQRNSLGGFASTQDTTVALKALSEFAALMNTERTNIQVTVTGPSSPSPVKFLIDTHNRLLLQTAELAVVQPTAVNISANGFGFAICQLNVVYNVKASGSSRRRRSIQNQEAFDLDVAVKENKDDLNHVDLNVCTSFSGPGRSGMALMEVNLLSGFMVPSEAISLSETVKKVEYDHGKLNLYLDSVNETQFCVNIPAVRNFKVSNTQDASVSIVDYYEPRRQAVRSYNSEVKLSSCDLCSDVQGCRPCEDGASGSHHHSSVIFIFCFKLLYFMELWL
Chain of UniProt Q10471 (Q10471 whole entry): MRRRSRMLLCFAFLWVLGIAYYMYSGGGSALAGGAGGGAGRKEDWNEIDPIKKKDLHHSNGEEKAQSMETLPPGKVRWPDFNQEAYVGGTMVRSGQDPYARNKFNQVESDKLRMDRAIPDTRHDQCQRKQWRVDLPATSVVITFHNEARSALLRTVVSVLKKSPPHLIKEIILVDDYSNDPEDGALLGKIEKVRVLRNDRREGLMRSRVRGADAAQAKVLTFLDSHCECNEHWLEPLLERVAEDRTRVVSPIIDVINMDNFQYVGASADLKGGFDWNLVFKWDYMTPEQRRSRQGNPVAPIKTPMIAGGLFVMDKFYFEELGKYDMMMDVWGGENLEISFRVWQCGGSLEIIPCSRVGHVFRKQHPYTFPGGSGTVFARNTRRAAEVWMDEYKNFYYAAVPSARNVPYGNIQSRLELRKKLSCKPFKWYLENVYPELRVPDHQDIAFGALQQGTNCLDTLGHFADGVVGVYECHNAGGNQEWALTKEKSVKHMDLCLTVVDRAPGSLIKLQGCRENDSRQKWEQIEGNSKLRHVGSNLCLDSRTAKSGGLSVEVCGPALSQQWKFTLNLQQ
Chain of UniProt Q00839 (Q00839 whole entry): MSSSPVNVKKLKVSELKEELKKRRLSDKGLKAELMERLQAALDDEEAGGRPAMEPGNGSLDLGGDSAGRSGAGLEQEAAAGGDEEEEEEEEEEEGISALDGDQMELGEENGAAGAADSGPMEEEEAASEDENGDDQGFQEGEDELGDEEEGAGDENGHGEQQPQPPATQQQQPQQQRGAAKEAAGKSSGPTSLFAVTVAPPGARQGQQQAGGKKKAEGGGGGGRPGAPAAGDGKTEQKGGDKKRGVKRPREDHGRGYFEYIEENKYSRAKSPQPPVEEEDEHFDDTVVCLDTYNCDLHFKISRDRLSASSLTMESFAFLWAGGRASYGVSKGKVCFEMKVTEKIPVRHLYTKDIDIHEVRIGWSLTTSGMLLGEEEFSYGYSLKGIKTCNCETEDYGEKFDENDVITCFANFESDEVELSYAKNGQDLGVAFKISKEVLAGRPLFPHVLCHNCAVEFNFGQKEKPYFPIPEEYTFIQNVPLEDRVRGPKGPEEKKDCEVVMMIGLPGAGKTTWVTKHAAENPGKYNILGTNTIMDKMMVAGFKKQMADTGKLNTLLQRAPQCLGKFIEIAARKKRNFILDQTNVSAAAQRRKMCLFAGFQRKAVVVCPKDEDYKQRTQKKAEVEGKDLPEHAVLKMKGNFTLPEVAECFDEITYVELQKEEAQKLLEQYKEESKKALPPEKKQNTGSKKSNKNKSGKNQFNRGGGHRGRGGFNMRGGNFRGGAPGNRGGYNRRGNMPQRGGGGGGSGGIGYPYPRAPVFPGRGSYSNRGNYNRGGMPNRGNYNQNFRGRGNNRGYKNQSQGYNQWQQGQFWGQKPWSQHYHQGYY
Chain of UniProt Q16363 (Q16363 whole entry): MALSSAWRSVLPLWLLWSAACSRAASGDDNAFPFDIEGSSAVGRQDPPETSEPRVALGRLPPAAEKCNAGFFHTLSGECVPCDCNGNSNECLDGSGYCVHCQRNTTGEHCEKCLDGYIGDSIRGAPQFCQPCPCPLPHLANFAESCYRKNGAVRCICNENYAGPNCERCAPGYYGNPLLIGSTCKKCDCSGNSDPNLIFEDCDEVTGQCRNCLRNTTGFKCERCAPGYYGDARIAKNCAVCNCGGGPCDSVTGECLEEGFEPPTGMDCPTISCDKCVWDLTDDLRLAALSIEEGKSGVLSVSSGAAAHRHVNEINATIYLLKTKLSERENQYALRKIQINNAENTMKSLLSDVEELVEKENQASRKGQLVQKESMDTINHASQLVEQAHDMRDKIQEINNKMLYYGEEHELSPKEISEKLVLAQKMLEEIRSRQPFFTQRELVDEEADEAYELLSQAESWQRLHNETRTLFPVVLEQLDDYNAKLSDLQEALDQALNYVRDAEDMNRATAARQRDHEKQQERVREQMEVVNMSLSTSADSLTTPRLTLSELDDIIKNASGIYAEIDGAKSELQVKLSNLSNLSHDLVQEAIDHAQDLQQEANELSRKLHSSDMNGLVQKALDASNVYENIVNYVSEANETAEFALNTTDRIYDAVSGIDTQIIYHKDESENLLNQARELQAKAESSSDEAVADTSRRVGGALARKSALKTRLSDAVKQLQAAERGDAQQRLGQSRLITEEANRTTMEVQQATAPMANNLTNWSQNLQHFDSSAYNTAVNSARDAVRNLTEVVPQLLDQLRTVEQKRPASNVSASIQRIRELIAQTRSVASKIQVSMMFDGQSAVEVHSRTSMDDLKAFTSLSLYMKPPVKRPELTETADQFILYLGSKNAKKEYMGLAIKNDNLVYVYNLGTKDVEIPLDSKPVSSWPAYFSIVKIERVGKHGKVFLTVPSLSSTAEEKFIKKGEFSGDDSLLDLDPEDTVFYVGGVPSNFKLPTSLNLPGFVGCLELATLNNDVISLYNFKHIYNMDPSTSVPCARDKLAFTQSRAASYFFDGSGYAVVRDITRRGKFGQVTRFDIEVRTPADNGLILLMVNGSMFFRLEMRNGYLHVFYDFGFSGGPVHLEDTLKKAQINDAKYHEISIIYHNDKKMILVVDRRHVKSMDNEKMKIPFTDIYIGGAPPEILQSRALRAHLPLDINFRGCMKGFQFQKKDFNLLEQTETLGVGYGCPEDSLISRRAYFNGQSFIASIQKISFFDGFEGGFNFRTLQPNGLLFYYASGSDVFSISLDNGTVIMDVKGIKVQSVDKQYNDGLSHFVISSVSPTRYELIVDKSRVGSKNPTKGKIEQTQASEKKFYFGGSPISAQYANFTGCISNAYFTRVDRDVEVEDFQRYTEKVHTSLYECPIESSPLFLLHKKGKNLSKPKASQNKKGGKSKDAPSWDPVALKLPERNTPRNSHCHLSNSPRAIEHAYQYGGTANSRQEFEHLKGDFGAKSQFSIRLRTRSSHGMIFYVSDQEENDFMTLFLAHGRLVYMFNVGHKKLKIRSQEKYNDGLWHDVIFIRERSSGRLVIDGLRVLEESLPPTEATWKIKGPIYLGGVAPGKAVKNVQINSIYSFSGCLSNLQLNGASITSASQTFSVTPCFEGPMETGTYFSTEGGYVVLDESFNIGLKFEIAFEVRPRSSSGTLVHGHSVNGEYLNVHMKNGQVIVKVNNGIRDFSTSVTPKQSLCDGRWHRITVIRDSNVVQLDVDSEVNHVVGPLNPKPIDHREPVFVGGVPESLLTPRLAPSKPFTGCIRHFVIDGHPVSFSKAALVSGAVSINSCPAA
Chain of UniProt Q99623 (Q99623 whole entry): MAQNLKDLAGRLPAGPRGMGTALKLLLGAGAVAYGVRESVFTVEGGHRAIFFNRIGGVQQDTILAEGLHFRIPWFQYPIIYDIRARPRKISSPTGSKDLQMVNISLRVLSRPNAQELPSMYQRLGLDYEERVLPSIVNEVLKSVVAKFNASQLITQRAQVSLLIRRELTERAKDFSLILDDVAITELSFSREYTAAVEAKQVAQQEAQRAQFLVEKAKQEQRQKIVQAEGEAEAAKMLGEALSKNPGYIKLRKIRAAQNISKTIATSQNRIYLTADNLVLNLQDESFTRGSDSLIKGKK
Chain of UniProt P26447 (P26447 whole entry, looked up): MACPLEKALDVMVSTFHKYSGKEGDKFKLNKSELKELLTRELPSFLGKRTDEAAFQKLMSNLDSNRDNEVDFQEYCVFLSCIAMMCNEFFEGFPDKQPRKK

Compound in this assay: C#CCNC(=O)CCSSCCC(=O)NCCc1ccc(C=O)c(C=O)c1
Description: lysine labeling ratio R10:1 (500 µM / 50 µM probe), SILAC-ABPP in living cells; higher = lower intrinsic lysine reactivity toward the probe, active = 2 or less. The note with it: HeLa; probe concentrations 500 vs 50 µM. The method in brief: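 Each lysine carries an R value: the filtered median of MS1 peptide ratios of high probe to low probe, with the median then taken over forward and reverse replicates. These came from living SILAC light and heavy HeLa cells in PBS at room temperature labelled with an alkyne-tagged, disulfide-linked lysine probe at 500 µM or 50 µM, in forward and reverse swaps. The lysates were mixed, clicked to biotin-azide, trypsin-digested, captured on neutravidin, released by DTT, alkylated and run by LC-MS/MS on a TIMS-TOF Pro. The highest value allowed is 20.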
For the target “GGT1 (lysine site: K181) (UniProt P19440)”, the “lysine labeling ratio R10:1” value was 1.46 (active).

On to “PSMD7 (lysine site: K180) (UniProt P51665)”, for which the “lysine labeling ratio R10:1” value is 2.86 (inactive).

With “RPL22 (lysine site: K52) (UniProt P35268)”, the “lysine labeling ratio R10:1” value is 7.72 (inactive).

As for UniProt Q96TA1 (lysine site: K430), the “lysine labeling ratio R10:1” value is 1.69 (active).

As for “ECH1 (lysine site: K231) (UniProt Q13011)”, the “lysine labeling ratio R10:1” value was 1.7 (active).

For “NCL (lysine site: K467) (UniProt P19338)”, the “lysine labeling ratio R10:1” value was 0.565 (active).

As to “SHMT2 (lysine site: K181) (UniProt P34897)”, the “lysine labeling ratio R10:1” value was 1.17 (active).

Consider UniProt P62258 (lysine site: K12), for which the “lysine labeling ratio R10:1” value was 7.18 (inactive).

Consider “CLTC (lysine site: K1516) (UniProt Q00610)”, for which the “lysine labeling ratio R10:1” value is 1.45 (active).

Regarding “FSCN1 (lysine site: K399) (UniProt Q16658)”, the “lysine labeling ratio R10:1” value was 3.81 (inactive).

As to “MCAM (lysine site: K398) (UniProt P43121)”, the “lysine labeling ratio R10:1” value is 5.61 (inactive).

Turning to “FLNA (lysine site: K704) (UniProt P21333)”, the “lysine labeling ratio R10:1” value was 1.61 (active).

On to UniProt P25705 (lysine site: K261), for which the “lysine labeling ratio R10:1” value is 2.94 (inactive).

As for “PLXNA1 (lysine site: K868) (UniProt Q9UIW2)”, the “lysine labeling ratio R10:1” value is 1.37 (active).

Regarding “CD151 (lysine site: K127) (UniProt P48509)”, the “lysine labeling ratio R10:1” value was 2.31 (inactive).

As for “MYH9 (lysine site: K1669) (UniProt P35579)”, the “lysine labeling ratio R10:1” value was 5.57 (inactive).

On to “HNRNPU (lysine site: K265) (UniProt Q00839)”, for which the “lysine labeling ratio R10:1” value was 2.4 (inactive).

“DSTN (lysine site: K19) (UniProt P60981)”: the “lysine labeling ratio R10:1” value is 1.87 (active).

For the target “NRP1 (lysine site: K534) (UniProt O14786)”, the “lysine labeling ratio R10:1” value was 2.17 (inactive).

Consider UniProt Q15149 (lysine site: K3685), for which the “lysine labeling ratio R10:1” value is 6.03 (inactive).

Consider UniProt Q99623 (lysine site: K216), for which the “lysine labeling ratio R10:1” value is 2.79 (inactive).

“SEMA3C (lysine site: K616) (UniProt Q99985)”: the “lysine labeling ratio R10:1” value is 5.77 (inactive).

As to “TAGLN2 (lysine site: K156) (UniProt P37802)”, the “lysine labeling ratio R10:1” value is 1.43 (active).

Consider “MISP (lysine site: K540) (UniProt Q8IVT2)”, for which the “lysine labeling ratio R10:1” value is 1 (active).

For “SND1 (lysine site: K177) (UniProt Q7KZF4)”, the “lysine labeling ratio R10:1” value was 0.9 (active).

Take “CD47 (lysine site: K130) (UniProt Q08722)”: the “lysine labeling ratio R10:1” value is 3.14 (inactive).

For the target “CCT2 (lysine site: K82) (UniProt P78371)”, the “lysine labeling ratio R10:1” value was 2.91 (inactive).

With UniProt Q16363 (lysine site: K518), the “lysine labeling ratio R10:1” value was 2.09 (inactive).

As for UniProt P62269 (lysine site: K106), the “lysine labeling ratio R10:1” value is 1.85 (active).

As to “GALNT2 (lysine site: K111) (UniProt Q10471)”, the “lysine labeling ratio R10:1” value was 3.04 (inactive).

For “MAP4 (lysine site: K959) (UniProt P27816)”, the “lysine labeling ratio R10:1” value was 3.23 (inactive).

Regarding “LDLR (lysine site: K783) (UniProt P01130)”, the “lysine labeling ratio R10:1” value was 3.22 (inactive).

Consider “F13A1 (lysine site: K258) (UniProt P00488)”, for which the “lysine labeling ratio R10:1” value is 1.15 (active).

Turning to “SERPINH1 (lysine site: K413) (UniProt P50454)”, the “lysine labeling ratio R10:1” value is 4.84 (inactive).

Turning to “CD109 (lysine site: K127) (UniProt Q6YHK3)”, the “lysine labeling ratio R10:1” value is 12 (inactive).

Consider UniProt P62277 (lysine site: K70), for which the “lysine labeling ratio R10:1” value was 6.69 (inactive).

For “HSPA8 (lysine site: K246) (UniProt P11142)”, the “lysine labeling ratio R10:1” value is 1.78 (active).

Consider “FN1 (lysine site: K2072) (UniProt P02751)”, for which the “lysine labeling ratio R10:1” value was 9.06 (inactive).

In the case of “SDC4 (lysine site: K105) (UniProt P31431)”, the “lysine labeling ratio R10:1” value was 3.81 (inactive).

As for “S100A4 (lysine site: K35) (UniProt P26447)”, the “lysine labeling ratio R10:1” value is 6.43 (inactive).
